{
  "source": "the supplement of paper PMC8728848",
  "binders": {"B1": {"name": "Mermaid2 (Stilbonema majum) (protein)", "chain": "MGSSHHHHHHSSGLVPRGSHMAASGWLRSPQGTVVKLYRRSLSWSKADEFCKDVDGRLVVDRTADMHLFLIKNVLKEKKSRVWVGLRRTAPHSRTWIWSDGTRQNEDDLNTNLWLRDEPNDAAGEEECALFMYSPWEKAWGLNDYLCRGGCRSYQFICEKGIR"}},
  "assay_in_all_cases": "glycan array binding signal (z-score within array); higher = stronger binding",
  "conditions_in_all_cases": "glycan notation: IUPAC condensed, linker removed",
  "key": {"[1]": {"biological_target": "GlcNAc(b1-2)Man(a1-3)[GlcNAc(b1-2)Man(a1-6)]Man(b1-4)GlcNAc(b1-4)[Fuc(a1-6)]GlcNAc", "procedure,_shortened": "(§1)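 Columns mapping to the same glycan were averaged after glycan names were converted to IUPAC-condensed notation. The data come from 3228 arrays in the Consortium for Functional Glycomics database, limited to those with an available protein sequence. Binding is reported as a within-array Z-score averaged across arrays of one protein sequence and across linkers.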"}, "[2]": {"biological_target": "GlcNAc(b1-2)[GlcNAc(b1-6)]Man(a1-6)[GlcNAc(b1-2)Man(a1-3)]Man(b1-4)GlcNAc(b1-4)GlcNAc", "procedure,_shortened": "as §1"}, "[3]": {"biological_target": "GlcNAc(b1-2)[GlcNAc(b1-6)]Man(a1-6)[GlcNAc(b1-2)Man(a1-3)]Man(b1-4)GlcNAc(b1-4)[Fuc(a1-6)]GlcNAc", "procedure,_shortened": "as §1"}, "[4]": {"biological_target": "GlcNAc(b1-3)Gal(b1-4)GlcNAc(b1-3)Gal(b1-4)GlcNAc", "procedure,_shortened": "as §1"}, "[5]": {"biological_target": "GlcNAc(b1-3)Gal(b1-4)GlcNAc(b1-3)Gal(b1-4)GlcNAc(b1-2)[GlcNAc(b1-3)Gal(b1-4)GlcNAc(b1-3)Gal(b1-4)GlcNAc(b1-6)]Man(a1-6)[GlcNAc(b1-3)Gal(b1-4)GlcNAc(b1-3)Gal(b1-4)GlcNAc(b1-2)Man(a1-3)]Man(b1-4)GlcNAc(b1-4)[Fuc(a1-6)]GlcNAc", "procedure,_shortened": "as §1"}, "[6]": {"biological_target": "GlcNAc(b1-3)Gal(b1-4)GlcNAc(b1-3)Gal(b1-4)GlcNAc(b1-3)Gal(b1-4)GlcNAc(b1-2)Man(a1-3)[GlcNAc(b1-3)Gal(b1-4)GlcNAc(b1-3)Gal(b1-4)GlcNAc(b1-3)Gal(b1-4)GlcNAc(b1-2)Man(a1-6)]Man(b1-4)GlcNAc(b1-4)GlcNAc", "procedure,_shortened": "as §1"}, "[7]": {"biological_target": "GlcNAc(b1-3)Gal(b1-4)GlcNAc(b1-6)[GlcNAc(b1-3)]Gal(b1-4)GlcNAc", "procedure,_shortened": "as §1"}, "[8]": {"biological_target": "GlcNAc(b1-4)GlcNAc(b1-4)GlcNAc", "procedure,_shortened": "as §1"}, "[9]": {"biological_target": "Man(a1-2)Man(a1-6)[Man(a1-3)]Man(a1-6)[Man(a1-2)Man(a1-2)Man(a1-3)]Man(b1-4)GlcNAc(b1-4)GlcNAc", "procedure,_shortened": "as §1"}, "[10]": {"biological_target": "Man(a1-3)[Man(a1-6)]Man(a1-6)[Man(a1-2)Man(a1-3)]Man(b1-4)GlcNAc(b1-4)GlcNAc", "procedure,_shortened": "as §1"}, "Man(b1-4)GlcNAc": {"biological_target": "Man(b1-4)GlcNAc", "procedure,_shortened": "as §1"}, "[11]": {"biological_target": "Neu5Ac(a2-3)Gal(b1-3)GlcNAc(b1-2)Man", "procedure,_shortened": "as §1"}, "[12]": {"biological_target": "Neu5Ac(a2-3)Gal(b1-3)[Fuc(a1-4)]GlcNAc", "procedure,_shortened": "as §1"}, "[13]": {"biological_target": "Neu5Ac(a2-3)Gal(b1-3)[Fuc(a1-4)]GlcNAc(b1-3)Gal(b1-4)[Fuc(a1-3)]GlcNAc", "procedure,_shortened": "as §1"}, "[14]": {"biological_target": "Neu5Ac(a2-3)Gal(b1-4)GlcNAc(b1-3)Gal", "procedure,_shortened": "as §1"}, "[15]": {"biological_target": "Neu5Ac(a2-3)Gal(b1-4)GlcNAc(b1-6)[Gal(b1-3)]GalNAc", "procedure,_shortened": "as §1"}, "Neu5Ac(a2-6)Gal(b1-4)Glc": {"biological_target": "Neu5Ac(a2-6)Gal(b1-4)Glc", "procedure,_shortened": "as §1"}, "[16]": {"biological_target": "Neu5Ac(a2-6)Gal(b1-4)GlcNAc(b1-2)Man(a1-3)[Man(a1-6)]Man(b1-4)GlcNAc(b1-4)GlcNAc", "procedure,_shortened": "as §1"}, "[17]": {"biological_target": "Neu5Ac(a2-6)Gal(b1-4)GlcNAc(b1-2)Man(a1-6)[Gal(b1-4)GlcNAc(b1-2)Man(a1-3)]Man(b1-4)GlcNAc(b1-4)GlcNAc", "procedure,_shortened": "as §1"}, "[18]": {"biological_target": "Neu5Ac(a2-6)Gal(b1-4)GlcNAc(b1-3)Gal(b1-4)GlcNAc", "procedure,_shortened": "as §1"}, "[19]": {"biological_target": "Neu5Ac(a2-6)Gal(b1-4)GlcNAc(b1-3)Gal(b1-4)GlcNAc(b1-3)GalNAc", "procedure,_shortened": "as §1"}, "[20]": {"biological_target": "Neu5Ac(a2-8)Neu5Ac(a2-3)Gal(b1-3)GalNAc(b1-4)[Neu5Ac(a2-3)]Gal(b1-4)Glc", "procedure,_shortened": "as §1"}, "[21]": {"biological_target": "Neu5Ac9Ac(a2-3)Gal(b1-4)GlcNAc", "procedure,_shortened": "as §1"}, "[22]": {"biological_target": "Neu5Gc(a2-3)Gal(b1-3)GlcNAc", "procedure,_shortened": "as §1"}, "[23]": {"biological_target": "Neu5Gc(a2-3)Gal(b1-4)GlcNAc(b1-3)Gal(b1-4)GlcNAc(b1-2)Man(a1-3)[Neu5Gc(a2-3)Gal(b1-4)GlcNAc(b1-3)Gal(b1-4)GlcNAc(b1-2)Man(a1-6)]Man(b1-4)GlcNAc(b1-4)GlcNAc", "procedure,_shortened": "as §1"}, "[24]": {"biological_target": "Neu5Gc(a2-3)Gal(b1-4)[Fuc(a1-3)]GlcNAc", "procedure,_shortened": "as §1"}},
  "note": "The full list was thinned out, with the strongest signals kept by preference.",
  "data": [
    {"binder": "B1", "values": [
      {"measurement": "glycan array binding signal (z-score)", "setting": "[1]", "result": 0.316},
      {"measurement": "glycan array binding signal (z-score)", "setting": "[2]", "result": -0.776},
      {"measurement": "glycan array binding signal (z-score)", "setting": "[3]", "result": -0.217},
      {"measurement": "glycan array binding signal (z-score)", "setting": "[4]", "result": -0.357},
      {"measurement": "glycan array binding signal (z-score)", "setting": "[5]", "result": 0.522},
      {"measurement": "glycan array binding signal (z-score)", "setting": "[6]", "result": -0.346},
      {"measurement": "glycan array binding signal (z-score)", "setting": "[7]", "result": -0.719},
      {"measurement": "glycan array binding signal (z-score)", "setting": "[8]", "result": 0.454},
      {"measurement": "glycan array binding signal (z-score)", "setting": "[9]", "result": -0.4},
      {"measurement": "glycan array binding signal (z-score)", "setting": "[10]", "result": 0.111},
      {"measurement": "glycan array binding signal (z-score)", "setting": "Man(b1-4)GlcNAc", "result": 5.41},
      {"measurement": "glycan array binding signal (z-score)", "setting": "[11]", "result": -0.619},
      {"measurement": "glycan array binding signal (z-score)", "setting": "[12]", "result": -0.173},
      {"measurement": "glycan array binding signal (z-score)", "setting": "[13]", "result": 3.06},
      {"measurement": "glycan array binding signal (z-score)", "setting": "[14]", "result": -0.777},
      {"measurement": "glycan array binding signal (z-score)", "setting": "[15]", "result": 6.1},
      {"measurement": "glycan array binding signal (z-score)", "setting": "Neu5Ac(a2-6)Gal(b1-4)Glc", "result": -0.397},
      {"measurement": "glycan array binding signal (z-score)", "setting": "[16]", "result": -0.03},
      {"measurement": "glycan array binding signal (z-score)", "setting": "[17]", "result": -0.551},
      {"measurement": "glycan array binding signal (z-score)", "setting": "[18]", "result": -0.49},
      {"measurement": "glycan array binding signal (z-score)", "setting": "[19]", "result": -0.709},
      {"measurement": "glycan array binding signal (z-score)", "setting": "[20]", "result": -0.435},
      {"measurement": "glycan array binding signal (z-score)", "setting": "[21]", "result": -0.505},
      {"measurement": "glycan array binding signal (z-score)", "setting": "[22]", "result": -0.34},
      {"measurement": "glycan array binding signal (z-score)", "setting": "[23]", "result": -0.883},
      {"measurement": "glycan array binding signal (z-score)", "setting": "[24]", "result": 3.71}
    ]}
  ]
}
